CHRM1 PAM – human CHRM1 positive allosteric modulation; P11229; CHO-K1 hM1, Fluo-8 calcium fluorescence, ACh EC20; 0% = ACh EC20, 100% = maximal ACh; activation, % at 3 µM; 360,000 tested, 0.088% active; in the data active = activation above about 19%, passing the limit was not always enough
M4 antag – antagonists of human muscarinic M4 receptor (CHRM4); CHO-hM4 cells, ACh EC80, Fluo-8 calcium fluorescence; inhibition, % at 3 µM; 360,000 tested, 0.73% active; AID 624125;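 active = inhibition above its plate's cutoff, the mean inhibition of sample wells plus 3 SD, cut at about 27% in these data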
CHRM1 antagonist – antagonists of human M1 muscarinic receptor | 360,000 tested, 1.3% active | AID 588852 | CHO-K1 hM1, Fluo-8 calcium fluorescence, ACh EC80 antagonist | P11229 | inhibition, % at 3 µM;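 active = percent inhibition above its own plate's cutoff, namely the mean of that plate's compound wells plus 3 SD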;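 also: peak over basal fluorescence ratio during 140 s after agonist addition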
M1 ag – human M1 muscarinic receptor agonism. P11229. activation, % at 3 µM. 360,000 tested, 0.33% active. CHO-K1 hM1, Fluo-8 calcium fluorescence, agonist mode; 0% DMSO, 100% acetylcholine EC100;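 active = activation above the run's mean compound activation plus 3 SD, cut at about 16% in these data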;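 also: peak over basal fluorescence ratio within a 140 s kinetic read after compound addition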
M4 ag – CHRM4 agonism in calcium assay. activation, % at 3 µM. CHO-K1 hM4/Gqi5, Fluo-8 calcium fluorescence; vehicle 0%, full acetylcholine response 100%. 360,000 tested, 0.14% active. P08173;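 active = activation above the run mean over all test wells plus 3 SD, cut at about 32% in these data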;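 also: peak over basal fluorescence ratio per well then scaled between controls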
M4 PAM – potentiates acetylcholine response at human M4 receptor; P08173; CHO-K1 hM4/Gqi5, Fluo-8 calcium fluorescence, ACh EC20; 0% = ACh EC20, 100% = maximal ACh; activation, % at 3 µM; 360,000 tested, 0.4% active; AID 624126;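 active = activation above its plate's cutoff, the mean activation of sample wells plus 3 SD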
Large screens that a line does not name were inactive. A selection: hits, their analogues and other compounds. The true share with any hit is near 2.2%.

O=C(Nc1ccccc1C(F)(F)F)N1CCCCCC1	none
CN1C[C@@H]2C(c3ccc(C(F)(F)F)cc3)C3(c4cccnc4)CC2(C3)[C@H]1c1ccccc1 (some centres not stated)	CHRM1 antagonist 32
O=C(NCCc1ccccn1)c1n[nH]c(=O)c2ccccc12	none
CCOC(=O)C1CCCN(C2CC(=O)N(c3ccc(C(C)C)cc3)C2=O)C1 (configuration not stated)	M1 ag 18
c1ccc(SCCc2ccncc2)cc1	CHRM1 antagonist 101
CCNC(=S)NC1CC2CCCC(C1)N2Cc1ccc(C)cc1 (configuration not stated)	CHRM1 antagonist 69
O=C(NCc1ccco1)c1ccc(CS(=O)c2ccccc2Cl)o1 (configuration not stated)	none
COc1cc(OC)cc(C(=O)Nc2cccc(N3CCCC3)c2)c1	M4 antag 28
O=C(NNC(=O)C12CC3CC(CC(C3)C1)C2)c1cccc([N+](=O)[O-])c1	none
CCOC(=O)c1ccc(NC(=O)c2cccc(S(=O)(=O)N3CCOCC3)c2)cc1	M4 antag 38
O=C(c1ccc(Br)c(S(=O)(=O)N2CCOCC2)c1)N1CCN(C/C=C/c2ccccc2)CC1	CHRM1 antagonist 70
Fc1ccc(C(CCCn2nnc(-c3cccnc3)n2)c2ccc(F)cc2)cc1	M4 antag 28.7, CHRM1 antagonist 27.3
COC(=O)c1ccc(CN2CCC(Oc3ccc(C(=O)N4CCCCC4)cc3)CC2)cc1	M4 antag 62, CHRM1 antagonist 97
CN(CCCNC(=O)c1nn(C)c2c1CS(=O)(=O)c1ccccc1-2)Cc1ccccc1	none
CCOC(=O)c1c(NC(=O)COC(=O)Cn2cnc3c2c(=O)n(C)c(=O)n3C)sc(C)c1CC	M4 PAM 24
CCN(c1ccc(NC(=O)CSc2ccc3c(c2)OCCO3)cc1)C(C)C	CHRM1 antagonist 81
COc1ccc(N2CCN(Cc3nc(N)nc(Nc4ccccc4OC)n3)CC2)cc1	M4 antag 26.7
CCCC(=O)N1CCN(c2ccc(NC(=O)c3cc4ccccc4o3)cc2Cl)CC1	M4 antag 38, CHRM1 antagonist 55
NS(=O)(=O)c1cc2c(cc1Cl)NC(C1CC3C=CC1C3)NS2(=O)=O (configuration not stated)	none
Cc1ccc(C(=O)NC(=S)NNC(=O)c2ccc([N+](=O)[O-])cc2)cc1	none
CC(=O)c1ccc(N(CC(=O)NC2CCCC2)C(=O)CCC(=O)Nc2cc(C)on2)cc1	none
Cc1ccc(NC(=O)C(=O)NCCCN2CCCC2=O)cc1	none
O=C(/C=C/NNC(=O)c1ccc(Cl)cc1)c1ccccc1	none
Cc1ccc(C(=O)COC(=O)CNC(=O)c2ccccc2)s1	M4 PAM 22
Cc1ccc(NC(=O)COC(=O)Cn2cnc3c2c(=O)n(C)c(=O)n3C)cc1	none
C[C@H](CO)N1C[C@H](C)[C@@H](CN(C)C(=O)Nc2ccccc2)Oc2c(NC(=O)Nc3ccc4c(c3)OCO4)cccc2C1=O	none
CCOC(=O)C1=C(C)Nc2ccccc2N/C1=N\S(=O)(=O)c1ccc(Cl)cc1	CHRM1 antagonist 37
O=C(c1cccc(OC2CCN(Cc3cc(F)cc(F)c3)CC2)c1)N1CCCC1	none
COc1cccc(NC(=O)C2C3C=CC(O3)C2C(=O)NCc2cccnc2)c1 (configuration not stated)	M4 PAM 37
C/C(=N\Nc1ccccn1)c1ccc(C#N)cc1	none
CCN(CC)c1ccc(/C=C2/C(=O)c3ccc(C(=O)O)cc3C2=O)cc1	M4 antag 33, CHRM1 antagonist 76, M1 ag 186
Cc1cc(C)cc(N(CC(=O)NCc2ccc(F)cc2)C(=O)c2snc(C(N)=O)c2N)c1	M1 ag 16

Source: PubChem BioAssay (The Scripps Research Institute Molecular Screening Center)
